Measured values as given in PubChem BioAssay (NCATS).
Inconclusive results are not listed. Activity calls are given as the source filed them. The call rests on the fitted dose curve; in most records, active means well fitted curve in the direction sought with a large enough effect; inconclusive means small, poorly fitted or top-dose-only effect, or another doubt; inactive means no such curve, though single readings can be large; an effect the other way counts as inactive or inconclusive.

Tests used:
[1] = system: Zika virus NS2B-NS3 protease (linked construct); assay: Primary screen NINDS Rhodamine qHTS for Zika virus inhibitors (AID 1347160); further: nearly all actives have a fitted effect of over 55% in size; further: potency means the concentration at half of the fitted maximal effect
Method in brief: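 Purified linked NS2B-NS3 protease (NS2B hydrophilic domain joined to NS3 protease by flexible linker), 25 nM in 10 mM Tris-HCl pH 8.0, 0.01% Tween 20. Compounds titrated, 15 min preincubation at room temperature; 1.5 microM Rhodamine110 substrate, FITC fluorescence change over 15 min.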

[2] = OV-KATE Cancer Cell Toxicity qHTS against the NCATS CANVASS Library (AID 1347345); further: potency means the concentration at half of the fitted maximal effect
Method in brief: (§1)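 Cells were seeded at 1000 per well, allowed 4 h at 37 degrees C/5% CO2, then pin-treated with an 11-point compound series. After 72 h, viability was read as CellTiter-Glo luminescence following 15min at room temperature.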

[3] = HPAF-II Cancer Cell Toxicity qHTS against the NCATS CANVASS Library (AID 1347346); further: nearly all actives have a fitted effect of over 55% in size; further: potency means the concentration at half of the fitted maximal effect
Method in brief: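 HPAF-II cells were seeded at 1000 cells/well, allowed to settle for 4 h at 37 degrees C, then exposed to compounds in an 11-point series for 72 h. Viability was read by CellTiter-Glo luminescence.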

[4] = OV-SAHO Cancer Cell Toxicity qHTS against the NCATS CANVASS Library (AID 1347348); further: nearly all actives have a fitted effect of over 55% in size; further: potency means the concentration at half of the fitted maximal effect
Method in brief: as §1

[5] = HPAF-II 24hr Apoptosis Induction qHTS against the NCATS CANVASS Library (AID 1347356)
Method in brief: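 HPAF-II cells (500/well) in DMEM + 10% FBS were treated with an 11-point compound series for 24 hours at 37 degrees C. Caspase-3/7 activity was then read by Caspase-Glo DEVD luminescence after 15 min.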

[6] = HPAF-II 12hr Apoptosis Induction qHTS against the NCATS CANVASS Library (AID 1347358)
Method in brief: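 HPAF-II cells (500/well, DMEM + 10% FBS) were exposed to compounds for 12 hours at 37 degrees C. Caspase-3/7 activity was then read by Caspase-Glo 3/7 luminescence after 15 min at room temperature.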

[7] = HEK293 24hr Apoptosis Induction qHTS against the NCATS CANVASS Library (AID 1347359)
Method in brief: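 HEK293 cells (500/well, DMEM + 10% FBS) were exposed to compounds in an 11-point series for 24 hours at 37 degrees C, then caspase-3/7 activity was read by Caspase-Glo DEVD luciferase luminescence after 15 min.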

[8] = HEK293 12hr Apoptosis Induction qHTS against the NCATS CANVASS Library (AID 1347361); further: potency means the concentration at half of the fitted maximal effect
Method in brief: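 HEK293 cells (500/well) were exposed to an 11-point qHTS concentration series for 12 hours at 37 degrees C. Caspase-3/7 activity was then read by DEVD-substrate luciferase luminescence after 15 min at room temperature.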

[9] = KB-3-1 Cancer Cell Toxicity qHTS against the NCATS CANVASS Library (AID 1347366); further: nearly all actives have a fitted effect of over 75% in size; further: potency means the concentration at half of the fitted maximal effect
Method in brief: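 KB-3-1 cells (500/well) in DMEM with 10% FBS were exposed to compounds for 72 h at 37C. Viability was read by CellTiter-Glo luminescence.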

[10] = qHTS for ATAD5 Agonist screened against the NCATS CANVASS Library (AID 1347367);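 further: luciferase reporter driven by ATAD5 which rises upon DNA damage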
Method in brief: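 Luciferase reporter under ATAD5 control, stably integrated in HEK293T cells (2000/well). Compounds (11 points) incubated 16 h at 37C; viability read first by CellTiter-Fluor, then luminescence reporting ATAD5 activation. MMS positive control.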

[11] = MCF7 Cancer Cell Toxicity qHTS against the NCATS CANVASS Library (AID 1347369); further: potency means the concentration at half of the fitted maximal effect
Method in brief: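 MCF7 cells (500/well) were exposed 72 h at 37 °C to compounds in an 11-point series. Viability was read as ATP content by CellTiterGlo luminescence.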

[12] = qHTS for ATAD5 Antagonist screened against the NCATS CANVASS Library (AID 1347370); further: nearly all actives have a fitted effect of over 65% in size; further: potency means the concentration at half of the fitted maximal effect
Method in brief: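 HEK293T cells with a stably integrated ATAD5-controlled luciferase reporter were exposed to compounds (11-pt) alongside 10 uM 5-fluorouridine as ATAD5 stabilizer for 16hr at 37C. Viability was read by CellTiter-Fluor fluorescence, then ATAD5 by luminescence.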

[13] = J3T Cancer Cell Toxicity qHTS against the NCATS CANVASS Library (AID 1347371); further: potency means the concentration at half of the fitted maximal effect
Method in brief: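 J3T dog glioma cells (500 cells/well) were exposed to compounds in an 11-point series for 72 hr at 37C, 5% CO2. Cytotoxicity was read as ATP content by CellTiterGlo luminescence.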

[14] = target: Nuclear receptor subfamily 1 group I member 3 (Homo sapiens) (UniProt Q14994); assay: qHTS for Constitutive Androstane Receptor (CAR) Agonist screened against the NCATS CANVASS Library (AID 1347373);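 further: every well also contained 1.5 µM PK11195 alongside the test compound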
Method in brief: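 HepG2 cells stably expressing hCAR and a CYP2B6-2.2kb luciferase reporter were treated for 24hr at 37C with compounds (11-point qHTS) in the presence of 1.5uM PK11195. Reporter activation was read by ONE-Glo luminescence.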

[15] = 10-beta competent E. coli microbial cell viability qHTS against the NCATS CANVASS Library (AID 1347376); further: series mostly up to about 46 µM
Method in brief: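 10-beta competent E. coli (0.9 OD culture diluted to 0.2 OD) exposed to compounds in an 11-point qHTS series, incubated overnight at 37C, 5% CO2. Viability read as ATP by BacTiter-Glo luminescence after 20 min at room temperature.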

[16] = qHTS for Inflammasome Signaling Inhibitors: IL-1-beta AlphaLISA screen against the NCATS CANVASS Library (AID 1347379);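 further: human THP-1 cells primed with LPS then triggered with ATP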
Method in brief: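 Human THP-1 cells were pretreated 1 hr at 37 °C with compounds (up to 57.5 uM final), then stimulated with LPS (250 ng/mL final) and ATP (1.25 mM final). Secreted IL-1B was read by AlphaLISA after 16 hr.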

[17] = Cytotoxicity qHTS for assessment of Hepg2 cells membrane integrity screened against the NCATS CANVASS Library (AID 1347387)
Method in brief: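 HepG2 cells (2000/well) attached overnight at 37C, then received compounds in an 11-point series at 0.59 nM - 46 uM final for 5 hr. LDH release was detected fluorometrically (ex 560/em 590 nm) with CytoTox-ONE reagent after 10 min at room temperature.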

[18] = qHTS for activators of dead-cell proteases activity screened against the NCATS CANVASS Library (AID 1347392);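 further: luminescence from protease leaking out of membrane-damaged cells cleaving impermeant substrate; rising signal means more cytotoxicity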
Method in brief: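 HepG2 cells (2000/well) attached 18 h at 37C, then exposed 5 h to compounds (11-point qHTS). Dead-cell protease activity read as luminescence from cell-impermeant AAF-aminoluciferin substrate after 15 min at room temperature.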

[19] = Vero-766 cells viability qHTS against the NCATS CANVASS Library: Counterscreen for Zika virus inhibition assay (AID 1347394); further: nearly all actives have a fitted effect of over 60% in size; further: potency means the concentration at half of the fitted maximal effect
Method in brief: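 Vero 766 cells (1000/well), without Zika virus, were exposed to compounds for 72 h at 37C. Viability was measured by CellTiter Glo luminescence. Media-only wells served as 100% inhibition.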

[20] = Viability qHTS for inhibitors of the SERCaMP assay screened against the NCATS CANVASS Library (AID 1347400); further: nearly all actives have a fitted effect of over 70% in size; further: potency means the concentration at half of the fitted maximal effect
Method in brief: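 SH-SY5Y-GLuc SERCaMP MJH297-derived cells (1000 cells/well) were pre-incubated 4 h at 37C, then exposed to compounds for 48 h. Viability was read as CellTiter-Glo luminescence; bortezomib served as positive control.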

Measured: Potency

Chain of Nuclear receptor subfamily 1 group I member 3 (Homo sapiens) (Q14994 whole entry, looked up): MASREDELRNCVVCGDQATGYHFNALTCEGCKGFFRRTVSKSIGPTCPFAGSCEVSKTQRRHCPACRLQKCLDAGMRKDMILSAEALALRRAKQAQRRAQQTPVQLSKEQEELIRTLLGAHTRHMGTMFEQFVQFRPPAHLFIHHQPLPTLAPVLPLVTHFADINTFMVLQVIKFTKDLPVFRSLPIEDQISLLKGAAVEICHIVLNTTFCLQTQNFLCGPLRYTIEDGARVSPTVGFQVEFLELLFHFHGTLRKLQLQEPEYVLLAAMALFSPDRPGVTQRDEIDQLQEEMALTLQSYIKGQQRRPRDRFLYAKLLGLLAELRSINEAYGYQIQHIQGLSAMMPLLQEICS

C=C1C(=O)C[C@H]2C[C@@H]1[C@]2(C)CCC=C(C)C
active: [1] 17.5 µM
inactive: all other assays above

C[C@@H]1C(=O)[C@]23CC[C@H]1C[C@]21O[C@H]2C(C)(C)C=CC(=O)[C@]23COC1=O
inactive: all assays above

C=C[C@]1(C)CC[C@@H]([C@H](C)C(=O)/C=C/C(C)C)O1
inactive: all assays above

C/C=C/C(=O)[C@@H](C)C1=CC(=O)C2=C(O[C@@]34CC[C@H](O)C(C)(C)[C@@H]3CC[C@H](C)[C@@]4(C)C2)C1=O
inactive: [10] | [14] | [15] | [17]
active: [1] 49.3 µM | [2] 8.38 µM | [3] 3.75 µM | [4] 6.66 µM | [8] 9.35 µM | [9] 20.9 µM | [11] 13.1 µM | [12] 7.41 µM | [13] 5.26 µM | [16] 3.43 µM | [19] 18.6 µM | [20] 13.5 µM

O=C1C[C@@H](c2ccc(O)c(-c3c(O)cc(O)c4c3O[C@H](c3ccc(O)cc3)CC4=O)c2)Oc2cc(O)cc(O)c21
active: [1] 4.84 µM
inactive: all other assays above

Oc1ccc(C2c3c(O)cc(O)cc3[C@@H]3C(c4ccc(O)cc4)c4c(O)cc(O)cc4[C@H]23)cc1 (stereo not given in full)
active: [1] 34.9 µM
inactive: all other assays above

CC(=O)NC[C@@H]1O[C@H](CC/C=C(C)/C(C)=C/C=O)[C@H](C)C[C@H]1O
active: [1] 49.3 µM
not listed: [20]
inactive: all other assays above

C=C1C[C@@]23C=CC(=O)[C@@](C)(CCC(=O)Nc4c(O)ccc(C(=O)O)c4O)C2C[C@@H]1C(O)C3 (stereo not given in full)
active: [1] 44 µM
inactive: all other assays above

C=C(NC(=O)c1csc(-c2nc3c(cc2O)-c2nc(cs2)C(=O)NC(C(C)O)C(=O)N/C(=C(\C)O)c2nc(cs2)C(=O)NC2c4nc(cs4)C(=O)NC(COC(=O)c4c5c6c(cccc6n4O)COC(=O)[C@@H](OC4C[C@](C)(O)[C@H](N(C)C)[C@H](C)O4)C2OC5)c2nc-3cs2)n1)C(N)=O (stereo not given in full)
active: [1] 4.4 µM
inactive: all other assays above
